Test results from PubChem BioAssay AID651791 (National Center for Advancing Translational Sciences (NCATS), 2012).
Records with an inconclusive call do not appear. Active and inactive are the calls of the source. Calls come from the whole dose curve; as a rule, active = well fitted inhibition curve with a large enough effect; inconclusive = small, poorly fitted or top-dose-only effect; inactive = no such curve, though single readings can be large or run the other way.

Assay: InCell qHTS Assay for Inhibitors of the mTORC1 Signaling Pathway in MEF (Tsc2-/-, p53-/-) Cells: Hit Validation; note: nearly all actives have a fitted effect of over 75% in size
Details: phospho-rpS6 immunofluorescence, 24 h; activity change, negative = inhibition: at 38.3 µM (top of the series)
From the text: The mammalian target of rapamycin (mTOR) is an intracellular serine/threonine kinase Aberrant regulation of mTOR signaling plays a causative role in a number of human diseases, including cancer, benign tumors such as lymphangioleiomyomatosis (LAM) and Tuberous Sclerosis Complex (TSC), and metabolic diseases such as diabetes and obesity. This project aims to identify inhibitors of ribosomal protein S6 (rpS6) phosphorylation. The phosphorylation of rpS6 is a key event downstream of mTOR activation. The assay uses a phospho-specific antibody of phospho-rpS6 to detect inhibitors of mTOR activation. Mutations in the Tsc1 and Tsc2 genes are the underlying genetic lesions responsible for TSC, causing constitutive activation of the mTORC1 pathway and leading to profound effects on cell metabolism. Aberrant metabolism in cancer has recently received significant attention as a target to develop therapeutic agents in the treatment of cancer.1 As Tsc2-/- cells have lost the ability to respond to energy and growth factor deprivation, these cells are unable to properly down regulate cellular biosynthetic processes in response to metabolic stress, and are thus extremely sensitive to glucose deprivation-induced death.2 A central goal of this project is to explore the unique cell survival and metabolic properties of cells with Tsc1 or Tsc2 by screening for compounds that selectively target the Tsc2-/- MEFs by screening both Tsc2-/- and WT MEF cell lines. We hope to better understand these aspects of TSC physiology in order to exploit them for therapeutic benefit. NIH Molecular Libraries Probe Production Centers Network [MLPCN] NIH Chemical Genomics Center [NCGC] MLPCN Grant: NS059428 Assay Submitter (PI): Blenis, John; Harvard University
For quantitative high throughput analysis of mTORC1 signaling, we developed a cell-based assay for immuno-fluorescence based detection of rpS6 phosphorylation on the Acumen Explorer that will be used a platform for the primary small molecule screen. Mouse embryonic fibroblasts (MEFs) are cultured in 1536-well plates using DMEM + 10% FBS. Twenty-four hrs after plating, test compounds (solubilized in DMSO) are delivered and incubated with the cells for 24 hrs at 37 degree Celsius. Following the incubation, media with compound is aspirated and the cells are fixed in 4% paraformaldehyde (PFA) containing PBS + 0.2% TX-100. Next, PFA is aspirated, cells are washed two times with PBS plus 0.2% TX-100 and the cells are blocked for 1 hr at room temperature (blocking buffer: LiCOR Blocking Buffer plus 0.2% TX-100). This is followed by aspiration and staining with Alexa-488 conjugated-phospho-rpS6 Ser235/236 antibody for 2 hours at room temperature (Cell Signaling Technology # 4803, 1:50 dilution in blocking buffer). Cells are washed two times with PBS plus 0.2% TX-100, and stained with 10 uM propidium iodide (PI) for 20-25 minutes for cell number measurement (1:500 dilution of Hoescht staining is also added for IN Cell imaging). The plates are scanned on the Acumen Explorer laser scanning instrument (TTP Labtech) using the 488nm laser for simultaneous excitation of the Alexa-488 and PI. The fluorescence emission from the Alexa-488 conjugated rpS6 phospho-235/236 antibody staining is selected using a […] band pass filter. Fluorescence emission from the PI stain is selected using a 575-640 nm band pass filter. The normalized phospho-S6 staining is calculated as the ratio of the integrated Alexa 488 intensity divided by the integrated PI intensity for the single concentration rapamycin control (7.5 nM) and DMSO columns. […] Inhibition of the pathway is defined based on the normalized phospho-S6 intensity in rapamycin treated cells. […]
Potency is the fitted concentration of half-maximal effect.

Row | Structure (SMILES) | activity change, negative = inhibition [%] | Potency
1 | CCC(Sc1nncn2c1cc1oc(C)cc12)C(=O)Nc1ccc(F)cc1 (stereo not given) | -100 | 
2 | COc1ccc(OC)c(C(=O)CC2(O)C(=O)N(Cc3ccccc3C)c3ccccc32)c1 (stereo not given) | -100 | 
3 | Cc1cccc(N(C)S(=O)(=O)c2ccc(-c3cc(C)no3)s2)c1 | -9.17 | 
4 | CCSc1oc(-c2ccc(F)cc2)nc1S(=O)(=O)c1ccc(C)cc1 | -100 | 
5 | Cc1ccc(C)c(NC(=O)c2nc(S(=O)(=O)Cc3ccc(F)cc3)ncc2Cl)c1 |  | 3.29 µM (active)
6 | COc1ccc(C(=O)Nc2ccc(OCc3cc(=O)n4ccccc4n3)cc2)cc1 | -100 | 
7 | CCOC(=O)c1c(C)n(-c2ccccc2)c2ccc(OC(=O)c3ccccc3)cc12 | -100 | 
8 | CCS(=O)(=O)c1oc(-c2ccc(F)cc2)nc1S(=O)(=O)c1ccc(Br)cc1 |  | 3.69 µM (active)
9 | CCc1ccc(NC(=O)CSc2nccn2C2CCCC2)cc1 | -100 | 
10 | CC1=Nc2cc(C(=O)NC3CCCC3)ccc2Sc2ccc(Br)cc21 | -100 | 
11 | COc1ccc(S(=O)(=O)N(Cc2nc(-c3cccc(C)c3)no2)C2CCCCC2)cc1 | -100 | 
12 | Cc1ccc(NC(=O)CCNS(=O)(=O)c2cccc3nonc23)cc1Cl | -100 | 
13 | Nc1nc(Nc2ccccc2F)sc1C(=O)c1ccc(Cl)cc1 | -100 | 
14 | Cc1ccc(C)c(N2CCN(CCCNC(=O)c3nnc(Cc4ccc(F)cc4Cl)o3)CC2)c1 | 1.72 | 
15 | COc1ccc(N2CC(c3nc(-c4cc(OC)c(OC)c(OC)c4)no3)CC2=O)cc1Cl (stereo not given) | -100 | 
16 | Cc1cccc(NC(=O)Cn2cc(C(=O)c3ccco3)c3ccccc32)c1C | -100 | 
17 | Cc1nn(CC(=O)N2CCN(c3ccccc3F)CC2)c(=O)c2cccn12 | -100 | 
18 | Cc1oc(-c2ccccc2F)nc1Cn1c(SCc2cccc(Cl)c2)nc2ccncc21 | -100 | 
19 | Oc1ccc(NCc2ccccc2OCc2ccc(Cl)cc2)cc1 | -100 | 
20 | CCn1c(=N)n(CCOc2ccc(Br)cc2)c2ccccc21 |  | 14.7 µM (active)

Row | Structure (SMILES) | activity change, negative = inhibition [%] | Potency
21 | CCOC(=O)c1cnc2ccc(OC)cc2c1NCCc1ccccc1 | -100 | 
22 | COC(=O)c1ccc(Nc2nnc(-c3ccc(C)c(S(=O)(=O)N4CCN(C)CC4)c3)c3ccccc23)cc1 | -100 | 
23 | CCc1ccc(NC(=O)Cn2nc(C(F)(F)F)c3c2CCCC3)cc1 | -100 | 
24 | CC(C(=O)NCc1cccc(Br)c1)n1ncn2cccc2c1=O (stereo not given) | -100 | 
25 | Cc1ccc(NC(=O)CSc2nc(=O)cc(N)n2CCc2ccccc2)cc1 | -100 | 
26 | O=C(NCCc1ccc(Cl)cc1)C(=O)NCC(c1cccs1)S(=O)(=O)c1cccs1 (stereo not given) | -100 | 
27 | CCOc1ccc(N(Cc2ccccc2)C(=O)c2nc(S(C)(=O)=O)ncc2Cl)cc1 |  | 2.93 µM (active)
28 | COc1cc(NC(=O)Cn2nc(C(F)(F)F)c3c2CCCC3)c(OC)cc1Cl | -100 | 
29 | COC(=O)c1c(C)oc2ccc(N(C(=O)c3ccncc3)S(=O)(=O)c3ccc(OC)cc3)cc12 | -25.4 | 
30 | COc1ccc(CNC(=O)C2CCN(c3nc4ccc(C)cc4[nH]3)CC2)cc1 | -100 | 
31 | COc1ccc(Nc2cc(C)nc(-n3nc(C)cc3C)n2)cc1Cl | -100 | 
32 | CN(C)c1ccc(NC(=O)Cn2cc(S(=O)(=O)Cc3ccccc3Cl)c3ccccc32)cc1 | -29.2 | 
33 | Cc1cccc(-c2nc3c(cnn3-c3ccccc3)c(=O)n2-c2ccc(Br)cc2)c1 | -100 | 
34 | COc1cc(C(=O)Nc2ccc(NC(=O)c3ccc(C(C)(C)C)cc3)cc2)cc(OC)c1OC | -100 | 
35 | CCn1c(=O)sc2cc(NS(=O)(=O)c3ccc(F)c(C)c3)ccc21 | -100 | 
36 | O=C(Cn1cc(SCc2ccccc2)c2ccccc21)N1CCCCCC1 | -100 | 
37 | O=C(C1CCN(c2nc3ccccc3[nH]2)CC1)N1CCN(c2cccc(Cl)c2)CC1 | -100 | 
38 | CCOC(=O)N1CCN(Cc2nc3cc(NC(C)=O)ccc3n2C(C)C)CC1 | -100 | 
39 | Cc1ccc2c(c1)cc(C(=O)Nc1ccccc1C)n2C | -18.6 | 
40 | CCOC(=O)c1cnc2ccc(OCC)cc2c1NCCc1ccc(OC)c(OC)c1 | -100 | 
